# Shown are actives, neighbours in structure and some others; about 6.3% of the full set was active somewhere.
# VP16 counter: Gal4-VP16 reporter inhibition counter-screen. Potency, µM (highest dose often 53.6 µM), inactives show top-dose activity, negative = inhibition, actives largely listed as inhibitors. Drosophila S2 Gal4-VP16 UAS-luciferase, luminescence, 20 h. actives 3.5% (n = 310,000);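 note: Gal4-VP16 expression switched on by copper sulfate through the metallothionein promoter; % is set by controls: 0 for no effect and ±100 for the full control effect; nearly all actives have a fitted effect of over 50% in size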
# ATXN2 expr inh: ATXN2 expression inhibition; HEK-293 ATXN2-luciferase reporter, luminescence, 24 h; Potency, µM (series often up to 57 µM), inactives show at the highest dose activity change, negative = inhibition, most hits filed as inhibitors; actives 0.72% (n = 360,000); note: % is set by controls: 0 for no effect and ±100 for the full control effect; nearly all actives have a fitted effect of over 55% in size
#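 ATXN2-luciferase reporter cells (luciferase flanked by upstream and downstream ATXN2 gene portions) were treated 24 h at 37 °C with compounds at up to 57 uM. SteadyGlo luminescence gave expression; GF-AFC fluorescence gave viability.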
# RORgamma inh: ROR gamma (mouse) transcription inhibition; Drosophila S2 Gal4-RORgamma UAS-luciferase reporter, 20 h; P51450; actives 5.4% (n = 310,000); Potency, µM (highest dose often 53.6 µM), without a hit: top-dose activity change, negative = inhibition, hits mostly inhibitors; note: % is set by controls: 0 for no effect and ±100 for the full control effect; nearly all actives have a fitted effect of over 60% in size
# Target sequence (P51450 whole entry, looked up, the tested form may be a part): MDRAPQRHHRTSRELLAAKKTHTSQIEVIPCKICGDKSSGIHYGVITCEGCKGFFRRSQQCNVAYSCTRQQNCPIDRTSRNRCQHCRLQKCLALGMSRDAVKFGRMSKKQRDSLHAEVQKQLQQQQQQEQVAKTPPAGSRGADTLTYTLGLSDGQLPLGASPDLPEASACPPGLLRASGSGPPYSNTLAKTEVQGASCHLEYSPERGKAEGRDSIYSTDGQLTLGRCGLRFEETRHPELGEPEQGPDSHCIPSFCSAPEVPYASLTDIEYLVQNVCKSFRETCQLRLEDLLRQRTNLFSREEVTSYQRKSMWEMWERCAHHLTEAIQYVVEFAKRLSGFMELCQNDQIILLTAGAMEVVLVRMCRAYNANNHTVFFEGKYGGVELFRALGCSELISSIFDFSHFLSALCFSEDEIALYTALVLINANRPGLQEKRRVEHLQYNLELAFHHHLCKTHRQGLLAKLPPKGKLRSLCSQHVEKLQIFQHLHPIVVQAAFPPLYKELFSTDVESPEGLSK
#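 Schneider cells (Drosophila), stable Gal4 DBD–ROR gamma + UAS-luc; 1 hr cmpd preincubation; Cu2+ induction 700 uM final; 20 hr ambient; luminescence.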
# HepG2 tox: counter-screen for TGF-b inhibitors: cytotoxicity in HepG2 cells | HepG2 CAGA-GFP viability, ATP luminescence, 18 h | Potency, µM (series often up to 46.1 µM), for the others: at the top dose activity change, negative = cytotoxicity, usual class: cytotoxic | actives 0.76% (n = 410,000) | AID 588856
#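 HepG2 CAGA-GFP cells (1000/well, DMEM with 1% FBS) received compound, then TGF-beta at 500 pg/mL final, and were incubated 18 hours at 37 degrees C. Viability was read by CellTiter-Glo luminescence. Media-only wells were set as complete cell-killing and DMSO as no toxicity.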
# TGFb SMAD3 inh: TGF-b pathway inhibition; HepG2 CAGA-GFP TGF-b/SMAD3 reporter, GFP fluorescence, 18 h; TGF-beta stimulated, 500 pg/mL final; Potency, µM (highest dose often 46.1 µM), without a hit: at the highest dose activity, negative = inhibition, usual class: inhibitors; actives 1.2% (n = 410,000); note: % is set by controls: 0 for no effect and ±100 for the full control effect; nearly all actives have a fitted effect of over 65% in size
#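 Inhibition was scored as loss of TGF-beta-induced (500 pg/mL final, 18 hours, 37 degrees C) GFP in HEPG2 cells carrying a CAGA-GFP reporter, in DMEM with 1% FBS. Well GFP was summed per cell; Activity was normalised to unstimulated and stimulated DMSO wells, then concentration-response fitting.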
# S2 tox: viability counter-screen for ATXN expression inhibitors. S2 cells (HEK-293 line with an ATXN2-luciferase reporter) viability, CellTiter-Fluor protease fluorescence, 24 h. Potency, µM (doses to about 56.7 µM), usual class: cytotoxic. actives 0.49% (n = 400,000). AID 651635; note: nearly all actives have a fitted effect of over 40% in size
# Starred values were filed as active, the others as inactive; i = inactive; u = inconclusive; x = no result shown; ! = not active in a repeat; [ ] = another dose, or the depositor's remark. Calls come from the whole dose curve; as a rule, active = well fitted curve in the direction sought with a large enough effect; inconclusive = small, poorly fitted or top-dose-only effect, or another doubt; inactive = no such curve, though single readings can be large; an effect the other way counts as inactive or inconclusive. Potency is the fitted concentration of half-maximal effect.
SMILES,VP16 counter,ATXN2 expr inh,RORgamma inh,HepG2 tox,TGFb SMAD3 inh,S2 tox
COCCN1C[C@@H](CO)O[C@@H](n2cnc3c(N(C)C)ncnc32)C1,x,-1.5%,x,-13.2%,-6.9%,i
O=C(CSc1nc2nn(-c3ccccc3)c(=O)c-2c2n1CCCCC2)c1ccc(OC(F)F)cc1,x,-10.2%,x,-19.5%,-24.5%,i
Cc1ccc(OCc2ccc(C(=O)Nc3nc4ccccc4n3C)o2)c([N+](=O)[O-])c1,3.16µM*,-16.9%,5.62µM*,-10.4%,1.2%,i
Cc1ccccc1NC(=O)c1sc2nc3n(c(=O)c2c1C)N=C(c1ccccc1)CS3,x,x,x,-13.3%,-7.8%,x
CSc1cccc(NC(=S)NC(=O)c2cccnc2)c1,11.2µM*,x,10µM*,1.8%,-27.5%,i
CN(C)CC(CCC(CN(C)C)C(=O)c1ccccc1)C(=O)c1ccccc1 (centres undefined),10µM*,7.52µM*,7.08µM*,-102.6%,6.31µM*,7.52µM*
CN(C)c1ccc(/C=C(\C#N)c2ccccn2)cc1,7.94µM*,11.2µM*,7.08µM*,-61.9%,26.6%,i
Cc1ccc(C(=O)NC(=S)Nc2ccccc2C(F)(F)F)cc1,u,4.1%,4.47µM*,-8.5%,-9.1%,i
Cc1ncc2c(c1CNC(=O)c1ccccc1F)CCN(C(=O)c1csc(-c3cccs3)n1)C2,x,x,x,x,x,i
COc1ccc(-c2noc(CCCC(=O)NC3CCCCC3)n2)cc1,15.8µM*,-37.1%,78.8%,0.5%,-4.3%,i
O=C(N/N=C/c1cccc([N+](=O)[O-])c1)C1COc2ccccc2O1 (centres undefined),9.5%,-15.7%,15.6%,5.9%,17.3%,i
Cc1cc(-c2ccc(S(=O)(=O)Nc3ccc(Cl)cc3C)cc2)on1,x,x,x,-30.8%,12.6µM*,x
C=C[C@@]1(C)CC[C@H](O)[C@H]2C(=O)CCC[C@@H]21,-3.0%,x,-6.6%,x,x,x
CC(C)CC(=O)NC(=S)Nc1ccccn1,20µM*,13.9%,-120.9%,5.0%,-1.0%,i
O=C(CSc1ccccc1)Nc1nnc(COc2ccc(Cl)cc2)s1,u,0.0%,11.2µM*,-14.6%,0.2%,i
C=CCN(CC=C)Cc1cc(=O)oc2cc(C)c(C)cc12,x,2.4%,x,-13.5%,u,i
O=C(Cc1ccc(-c2ccccc2)cc1)NO,x,x,x,-2.9%,2.1%,x
CCOc1ccc(-c2nc(CSCC(=O)NCc3ccc(Cl)cc3)c(C)o2)cc1,x,u,x,-19.2%,-34.0%,u
COc1cc2nc(N(C)C)c(CNCc3cccc4ccccc34)cc2c(OC)c1OC,x,x,x,x,x,i
O=C(NC(=S)NCc1ccccc1)c1ccccc1Br,10µM*,-11.4%,8.91µM*,-15.8%,-0.1%,i
Cc1cc(C(F)(F)F)nc(Nc2nc(C)c3ccccc3n2)n1,u,0.7%,6.31µM*,-4.3%,-11.0%,i
O=C(C1CC1)N1CCc2cc(Br)cc(S(=O)(=O)N3CCN(c4ccccc4)CC3)c21,x,4.0%,x,-0.3%,8.1%,i
CC1CCC(NC(=O)c2ccc3c(c2)N(Cc2cccc(Cl)c2)C(=O)c2ccccc2S3(=O)=O)CC1 (centres undefined),x,x,x,-15.8%,u,x
COc1ccc(C(=O)C(CCCCC(CN(C)C)C(=O)c2ccc(OC)cc2)CN(C)C)cc1 (centres undefined),-3.4%,-9.5%,-2.7%,-28.8%,-1.7%,x
Nn1cnnc1N/N=C/c1cc(Br)cc(Br)c1O,12.6µM*,u,10µM*,-39.0%,-32.6%,i
SMILES,VP16 counter,ATXN2 expr inh,RORgamma inh,HepG2 tox,TGFb SMAD3 inh,S2 tox
Cc1ccc(F)cc1CNC(=O)c1sc2ncnc(NCC3CCCO3)c2c1C (centres undefined),x,x,x,x,x,i
O=C1C(SCCO)=C(SCCO)C(=O)c2ccccc21,0.794µM*,u,0.631µM*,7.08µM*!,3.16µM*,x
O=C(CCN1C(=O)/C(=C\c2ccccc2F)SC1=S)N1CCOCC1,x,x,x,-44.2%,-20.0%,u
Cc1nnc(N2CCN(C(=O)Nc3cccc(C(F)(F)F)c3)CC2)c2nn(-c3ccccc3)c(C)c12,x,0.0%,x,-1.7%,4.3%,i
O=S1(=O)c2ccccc2N=NN1Cc1ccc(Cl)c(Cl)c1,17.7%,x,-1.4%,x,x,x
O=C(Nc1ccncc1)Nc1ccccn1,1.7%,4.7%,3.2%,-39.5%,u,u
S=C(NCC1CCCO1)NC1CCCC1 (centres undefined),-21.8%,14.4%,12.6µM*,6.3%,9.8%,i
Nc1nnc(SCC(=O)Nc2sc3c(c2C(=O)c2ccccc2)CCCC3)s1,u,-29.1%,22.4µM*,16.4%,-12.5%,i
CCc1nnc(NC(=O)c2cc(-c3ccccn3)nc3ccc(Br)cc23)s1,u,2.8%,20µM*,-13.7%,-16.1%,i
COc1ccc(C(=O)CNc2ccc3ccccc3c2)cc1,u,14.9%[11.3 µM],12.6µM*,15.7%,52.2%,i
c1ccc(CN=C2NN=C(c3ccccc3)CS2)cc1,-75.6%,19.9%,u,-3.9%,-5.9%,i
COc1cccc(Nc2nc(N)nc(CCl)n2)c1,-20.8%,u,-18.8%,-40.5%,u,u
C/C(=N/NC(=O)C(=O)N/N=C(/C)c1ccccc1)c1ccccc1,-6.4%,x,8.7%,x,x,x
O=C(c1ccc2c(=O)n(C3CCCC3)c(=S)[nH]c2c1)N1CCN(C2CCCCC2)CC1,1.5%,1.8%,-42.0%,16.4%,-4.6%,u
O=C(NCc1ccccc1)C1=C[C@H](c2ccccc2)C[C@H](OCc2ccc(CO)cc2)O1,x,3.5%,x,13.2%,17.6%,i
COC(/C(=N/O)c1ccc(Cl)cc1)c1ccccc1 (centres undefined),4.47µM*,u,5.62µM*,-56.5%,u,i
CCOc1ccc(C(=O)C(CCC(CN(C)C)C(=O)c2ccc(OCC)cc2)CN(C)C)cc1 (centres undefined),-98.3%,5.62µM*,10.0%[10 µM],2.82µM*,5.01µM*,3.16µM*
O=C(CNc1ccccc1)NNC1=NCCC1,u,-17.3%,u,-0.2%,-15.6%,i
